Measurements as given in PubChem BioAssay (NCATS).
Inconclusive results are not listed. A number with no mark means an inactive call. Calls of active or inactive are those of the source. Unless noted, the call rests on the fitted dose curve.

Tested on: not listed separately
Experiment: qHTS assay for small molecule disruptors of the mitochondrial membrane potential - 1 hr assay (AID 651754); further: nearly all actives have a fitted effect of over 35% in size; further: potency means the concentration at half of the fitted maximal effect; on ratio change, negative = depolarisation: on the % scale 0 is the no-effect control and ±100 the full control effect
Conditions: series mostly up to 92.2 µM; ratio change, negative = depolarisation: at the top concentration
Procedure, shortened: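 Read-out: dye fluorescence at 490 nm ex/535 nm em (monomers) and 540 nm ex/590 nm em (aggregates) in HepG2 cells. Compound exposure 1 hr at 37C, followed by 30 min dye loading.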

Structure (SMILES)	Potency	ratio change, negative = depolarisation [%]
COc1cc([C@H]2Oc3cc([C@H]4Oc5cc(O)cc(O)c5C(=O)[C@@H]4O)ccc3O[C@@H]2CO)ccc1O	18.8 µM (active)	
COc1ccc(C(Cl)=C(c2ccc(OC)cc2)c2ccc(OC)cc2)cc1	15 µM (active)	
Oc1c(Cl)cc(Cl)c(Cl)c1Cc1c(O)c(Cl)cc(Cl)c1Cl	2.98 µM (active)	
NCCNc1cccc2ccccc12		12.5
CCCCC(CC)COC(=O)c1ccc(N(C)C)cc1 (configuration not stated)	7.5 µM (active)	
C=C[C@H]1CN2CC[C@H]1C[C@@H]2[C@@H](O)c1ccnc2ccc(OC)cc12		2.03

Tested on: not listed separately
Experiment: qHTS assay for small molecule disruptors of the mitochondrial membrane potential - 5 hr assay (AID 651755); further: nearly all actives have a fitted effect of over 40% in size; further: potency means the concentration at half of the fitted maximal effect; on ratio change, negative = disruption: on the % scale 0 is the no-effect control and ±100 the full control effect
Conditions: JC-1-type ratio dye; series mostly up to 92.2 µM; ratio change, negative = disruption: at the top concentration
Procedure, shortened: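 Seed HepG2 overnight, add compound, incubate 5 hr at 37C and 5% CO2, stain 30 min with Mito-MPS, then measure monomer (490/535 nm) and aggregate (540/590 nm) fluorescence.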

Structure (SMILES)	Potency	ratio change, negative = disruption [%]
COc1cc([C@H]2Oc3cc([C@H]4Oc5cc(O)cc(O)c5C(=O)[C@@H]4O)ccc3O[C@@H]2CO)ccc1O	26.6 µM (active)	
COc1ccc(C(Cl)=C(c2ccc(OC)cc2)c2ccc(OC)cc2)cc1	18.8 µM (active)	
Oc1c(Cl)cc(Cl)c(Cl)c1Cc1c(O)c(Cl)cc(Cl)c1Cl	3.35 µM (active)	
CCCCC(CC)COC(=O)c1ccc(N(C)C)cc1 (configuration not stated)		-26.2
C=C[C@H]1CN2CC[C@H]1C[C@@H]2[C@@H](O)c1ccnc2ccc(OC)cc12		-8.68

Molecular target: Tumor necrosis factor (Homo sapiens) (UniProt P01375)
Sequence (P01375 whole entry, looked up): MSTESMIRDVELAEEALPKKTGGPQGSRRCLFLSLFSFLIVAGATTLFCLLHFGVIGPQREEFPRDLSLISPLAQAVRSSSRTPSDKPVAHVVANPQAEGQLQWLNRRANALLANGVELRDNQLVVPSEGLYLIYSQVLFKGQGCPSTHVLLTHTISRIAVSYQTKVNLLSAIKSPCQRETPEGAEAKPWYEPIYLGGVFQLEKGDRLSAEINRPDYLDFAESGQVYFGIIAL
Experiment: qHTS assay to identify small molecules that stimulate Tumor Necrosis Factor-alpha (TNF-alpha) secretion (AID 651757; active means well fitted curve in the direction sought with a large enough effect in the signal ratio; the % refers to the signal ratio; further: 0% is about no effect)
Conditions: Human cells, HTRF 665/615 ratio; series mostly up to 92.2 µM; activation (TNF-alpha secretion): at the top concentration
Procedure, shortened: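 THP-1 cells, 3000/well; compound 17 hrs, 37 C; add cryptate/XL665 anti-TNF-alpha antibody pair; 3 hr RT; TR-FRET (HTRF) read of secreted TNF-alpha. Quantitative HTS format.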

Structure (SMILES)	activation (TNF-alpha secretion) [%]
OC[C@H]1O[C@@H]2O[C@H]3[C@H](O)[C@@H](O)[C@@H](O[C@H]4[C@H](O)[C@@H](O)[C@@H](O[C@H]5[C@H](O)[C@@H](O)[C@@H](O[C@H]6[C@H](O)[C@@H](O)[C@@H](O[C@H]7[C@H](O)[C@@H](O)[C@@H](O[C@H]8[C@H](O)[C@@H](O)[C@@H](O[C@H]1[C@H](O)[C@H]2O)O[C@@H]8CO)O[C@@H]7CO)O[C@@H]6CO)O[C@@H]5CO)O[C@@H]4CO)O[C@@H]3CO	0.443
COc1ccc(C(Cl)=C(c2ccc(OC)cc2)c2ccc(OC)cc2)cc1	0.264
C/C=C/c1ccc(O)c(OC)c1	-0.0686
COc1ccc(C(=O)c2ccccc2)c(O)c1	0.418
CCOc1ccccc1C(N)=O	0.205
CCCN(CCC)S(=O)(=O)c1ccc(C(=O)O)cc1	-0.142
CCCCC(CC)COC(=O)c1ccc(N(C)C)cc1 (configuration not stated)	2.44
C=C[C@H]1CN2CC[C@H]1C[C@@H]2[C@@H](O)c1ccnc2ccc(OC)cc12	0.189
Oc1ccc(Cl)cc1Cc1cc(Cl)ccc1O	-0.0166
CCOc1ccc(NC(C)=O)cc1	0.644
NC(=O)c1ccccc1O	0.529
